Measurements taken from PubChem BioAssay AID624405 (Broad Institute, 2012).
The whole screen tested about 1,900 compounds, of which about 250 (13%) were called active. Roughly 4% stayed inconclusive and do not appear here.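 The calls were made as follows: active = fitted curve reaches 40% rescue activity at or below the top valid dose, in every test run; inconclusive = test runs disagree, some active and some inactive; inactive = every run misses the threshold or moves the wrong way.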 Not all results are given here. Entries with a potency or affinity are not part of this list.

Experiment: rescue of simvastatin-induced ATP loss – cell-based, C2C12 myotubes, ATP luminescence, cherry pick, dose response (AID 624405);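 also: myotubes are challenged with simvastatin at 10 µM to lower ATP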
Conditions: 48 h, scaled: DMSO wells 0, geranylgeraniol wells 100; series mostly up to 19.5 µM

| SMILES | outcome |
| --- | --- |
| c1cnc2ccc(C(c3nnnn3C3CCCC3)N3CCN(c4nc5ccccc5s4)CC3)cc2c1 (centres undefined) | inactive |
| CC(C)NC(=O)CN1C(=O)NC(CCc2ccccc2)C1=O (centres undefined) | inactive |
| CCCn1c2c(c(O)c(C(=O)NC)c1=O)CCCC2 | inactive |
| C[C@H]1CN([C@@H](C)CO)S(=O)(=O)c2ccc(C#CC3CCCCC3)cc2O[C@H]1CN(C)C(=O)Cc1ccncc1 | inactive |
| COc1ccc(S(=O)(=O)N2CCOCC2)cc1NC(=O)CSc1ncccn1 | inactive |
| Cc1c(N=Cc2c(O)n(Cc3ccco3)c(=O)c3ccccc23)c(=O)n(-c2ccccc2)n1C | inactive |
| CCOC(=O)C1CCN(S(=O)(=O)c2nc3nc(C)cc(C)n3n2)CC1 | inactive |
| O=C(NNC(=O)c1ccncc1)Nc1ccc(N=Nc2ccccc2)cc1 | inactive |
| COc1ccc(C#Cc2ccc([C@H]3[C@H]4CN(C(=O)c5ccncc5)CCCCN4[C@H]3CO)cc2)cc1 | inactive |
| C[C@@H]1CN([C@@H](C)CO)C(=O)c2cc(NS(=O)(=O)c3cccs3)ccc2O[C@@H]1CN(C)Cc1ccc2c(c1)OCO2 | inactive |
| C[C@H]1CN([C@@H](C)CO)C(=O)c2cccc(NS(=O)(=O)c3cccs3)c2O[C@@H]1CN(C)C(=O)Nc1ccc(C(F)(F)F)cc1 | inactive |
| Cc1cccc(OCC(=O)Nc2cc(C)ccc2O)c1 | inactive |
| Cc1ccc(-c2noc(-c3cccs3)n2)cc1 | inactive |
| COc1ccccc1-c1noc(-c2ccncc2)n1 | inactive |
| Cc1ccc(C(=O)OCC(=O)Nc2ccc3c(c2)OCO3)cc1S(=O)(=O)N1CCOCC1 | inactive |
| CCOC(=O)C(C)n1nc(/C=C/c2ccccc2)ccc1=O (centres undefined) | inactive |
| C[C@@H]1CN([C@@H](C)CO)C(=O)Cc2cc(NC(=O)Cc3cn(C)c4ccccc34)ccc2O[C@H]1CN(C)Cc1ccc(Oc2ccccc2)cc1 | inactive |
| O=C(Nc1nc2c(s1)CCCC2)c1ccc(Br)o1 | inactive |
| C[C@H](CO)N1C[C@H](C)[C@@H](CN(C)S(=O)(=O)c2cn(C)cn2)Oc2ccc(NC(=O)Nc3ccc(C(F)(F)F)cc3)cc2C1=O | inactive |
| C[C@H](CO)N1C[C@H](C)[C@@H](CN(C)S(=O)(=O)c2ccc(Cl)cc2)Oc2c(NC(=O)Nc3ccc(C(F)(F)F)cc3)cccc2C1=O | inactive |
| C[C@H](N)c1nnc(SCC(=O)c2ccc(Cl)cc2)o1 | inactive |
| CC(C)CC#Cc1cnc2c(c1)C(=O)N([C@@H](C)CO)C[C@@H](C)[C@H](CN(C)S(=O)(=O)c1cccs1)O2 | inactive |
| CCn1c(CSc2nc(C)cc(C)n2)nnc1SCC(=O)Nc1nc(-c2ccccc2)cs1 | inactive |
| COc1ccc(S(=O)(=O)Nc2cccc3c2O[C@H](CN(C)S(=O)(=O)c2ccc(Cl)cc2)[C@H](C)CN([C@@H](C)CO)C3=O)cc1 | inactive |
| CCOc1ccccc1C(=O)n1nc(C)cc1C | inactive |
| CCOC(=O)Cn1c(=O)c2c(nc3n2CCN3Cc2ccccc2)n(C)c1=O | inactive |
| CCCCOC(=O)Cn1c(=O)c2c(nc3n2CCCCN3c2ccc(C)cc2)n(C)c1=O | inactive |

| SMILES | outcome |
| --- | --- |
| O=C1c2ccccc2C(=O)N1CCC1=CCCCC1 | inactive |
| C[C@@H]1CN([C@H](C)CO)C(=O)c2cccc(NS(=O)(=O)c3cccs3)c2O[C@@H]1CN(C)S(=O)(=O)c1cccs1 | inactive |
| Fc1ccccc1OCCCN1CCOCC1 | inactive |
| C[C@H]1CN([C@@H](C)CO)C(=O)c2cc(/C=C/c3ccccc3)cnc2O[C@@H]1CN(C)C(=O)Nc1ccccc1F | inactive |
| C=CCSc1nc(C)c2cc(C)cc(C)c2n1 | inactive |
| O=S(=O)(NCc1csc(-c2cccs2)n1)c1cccc(C(F)(F)F)c1 | inactive |
| CC(C)(CSc1ncccn1)NS(=O)(=O)c1ccccc1 | inactive |
| COc1ccc(NC(=O)N(C)C[C@H]2OCCCC[C@H](C)Oc3ccc(NS(=O)(=O)c4c(C)noc4C)cc3C(=O)N([C@@H](C)CO)C[C@H]2C)cc1 | inactive |
| Cc1cc(C)n(C(=O)c2ccc(S(=O)(=O)NCC3CCCO3)cc2)n1 (centres undefined) | inactive |
| C[C@@H]1CN([C@@H](C)CO)C(=O)c2cccc(NC(=O)C3CCCCC3)c2O[C@H]1CN(C)S(=O)(=O)c1ccc(Cl)cc1 | inactive |
| C[C@@H]1CCCCO[C@@H](CN(C)Cc2ccc(Cl)c(Cl)c2)[C@H](C)CN([C@@H](C)CO)C(=O)c2cc(NC(=O)Cc3ccccc3)ccc2O1 | inactive |
| O=c1cc(CN2CCN(Cc3ccccc3)CC2)c2cc3c(cc2o1)CCC3 | inactive |
| Cc1sc2nc3ccc(N4CCCCC4)nn3c(=O)c2c1C | inactive |
| Cc1cccn2c(=O)c3cc(C(=O)NCCC4=CCCCC4)n(C)c3nc12 | inactive |
| CN(C)C(CNC(=O)NC1CCCCC1)c1cccnc1 (centres undefined) | inactive |
| C[C@@H]1CN([C@@H](C)CO)C(=O)c2cc(NC(=O)Nc3ccc(F)cc3)ccc2O[C@@H](C)CCCCO[C@H]1CN(C)Cc1ccncc1 | inactive |
| COC(=O)c1cc(OC)c(OC)cc1NC(=O)Nc1cccc(C(C)=O)c1 | inactive |
| C[C@H]1CN([C@@H](C)CO)C(=O)Cc2cc(NC(=O)Cc3ccccc3)ccc2O[C@@H]1CN(C)Cc1ccc(Oc2ccccc2)cc1 | inactive |
| O=C(COc1cccc(C(F)(F)F)c1)Nc1ccc(S(=O)(=O)N2CCCC2)cc1 | inactive |
| O=C(c1cnccn1)N1CCN(C/C=C/c2ccccc2)CC1 | inactive |
| O=C(OCCOc1ccc(Br)cc1)c1cnccn1 | inactive |
| C[C@H]1CN([C@@H](C)CO)C(=O)c2cc(NC(=O)C3CC3)ccc2O[C@@H]1CN(C)CC1CCCCC1 | inactive |
| C[C@H](CO)N1C[C@H](C)[C@H](CN(C)Cc2ccc(C(F)(F)F)cc2)Oc2c(NC(=O)Nc3cccc4ccccc34)cccc2C1=O | inactive |
| C[C@@H]1CN([C@H](C)CO)C(=O)c2cc(NC(=O)Nc3cccc4ccccc34)ccc2O[C@@H](C)CCCCO[C@@H]1CN(C)Cc1ccc2c(c1)OCO2 | inactive |
| COc1ccc(NC(=O)Nc2ccc3c(c2)C(=O)N([C@@H](C)CO)C[C@H](C)[C@@H](CN(C)Cc2ccc(C(F)(F)F)cc2)OCCCC[C@H](C)O3)cc1 | inactive |
| C[C@@H]1CN([C@@H](C)CO)C(=O)c2cccc(NC(=O)C3CCOCC3)c2O[C@@H]1CN(C)S(=O)(=O)c1cn(C)cn1 | inactive |
| COC(=O)[C@H]1[C@H](CO)[C@H]2Cn3c(ccc(C4=CCCCC4)c3=O)[C@H]2N1CC1CCCCC1 | inactive |
